The results in this text go back to the supplement of paper PMC10849652.

The full data set covers some 8,800 targets. This sample favours those with a hit. About 0.5% of all pairs of compound and target were hits. Unmarked numbers belong to inactive results.

Experiment in all cases: log2 fold change, soluble protein after heating vs DMSO (PISA); higher = thermal stabilisation; K562 lysate, 10 uM; active = over 0.2 and 3.5 SD of the protein, either way, in both replicates (recomputed)
Compound in test [1]: NCC(=O)Nc1ccc(-n2nc(C(F)(F)F)cc2-c2ccc3c(ccc4ccccc43)c2)cc1
The gist of the method:
(§1)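 Thermal stability, expressed as log-two fold change relative to solvent controls, is given from duplicates. Crude K562 extract in PBS pH 7.4 with 1 mM MgCl2, at 1 mg/mL protein, was treated with 10 μM compound for 30 min and heated in aliquots for 3 min across 48°C-58°C. After pooling, adjustment to 0.5% NP-40 at 4°C and centrifugation at 21,000xg for 90 min, supernatant protein was measured by TMTpro 16plex LC-MS/MS with channel sums equalised.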

Compound in a further test: O=C(CCCCCCC(=O)Nc1ccccc1)NO [vorinostat]
The gist of the method: as §1

Compound in a further test: O=C(O)c1ccc2c(c1)nc(Nc1cccc(Cl)c1)c1ccncc12 [silmitasertib]
The gist of the method: as §1

Compound in test [2]: O=C1NC(=O)C(c2cnc3ccccn23)=C1c1cn2c3c(cc(F)cc13)CN(C(=O)N1CCCCC1)CC2
Summed up: as §1

Compound in a further test: c1cn2cc(-c3ccc4cn[nH]c4c3)nc(Nc3ccc(N4CCOCC4)cc3)c2n1 [entospletinib]
Summed up: as §1

Sequence of UniProt Q6PGP7 (Q6PGP7 whole entry, looked up): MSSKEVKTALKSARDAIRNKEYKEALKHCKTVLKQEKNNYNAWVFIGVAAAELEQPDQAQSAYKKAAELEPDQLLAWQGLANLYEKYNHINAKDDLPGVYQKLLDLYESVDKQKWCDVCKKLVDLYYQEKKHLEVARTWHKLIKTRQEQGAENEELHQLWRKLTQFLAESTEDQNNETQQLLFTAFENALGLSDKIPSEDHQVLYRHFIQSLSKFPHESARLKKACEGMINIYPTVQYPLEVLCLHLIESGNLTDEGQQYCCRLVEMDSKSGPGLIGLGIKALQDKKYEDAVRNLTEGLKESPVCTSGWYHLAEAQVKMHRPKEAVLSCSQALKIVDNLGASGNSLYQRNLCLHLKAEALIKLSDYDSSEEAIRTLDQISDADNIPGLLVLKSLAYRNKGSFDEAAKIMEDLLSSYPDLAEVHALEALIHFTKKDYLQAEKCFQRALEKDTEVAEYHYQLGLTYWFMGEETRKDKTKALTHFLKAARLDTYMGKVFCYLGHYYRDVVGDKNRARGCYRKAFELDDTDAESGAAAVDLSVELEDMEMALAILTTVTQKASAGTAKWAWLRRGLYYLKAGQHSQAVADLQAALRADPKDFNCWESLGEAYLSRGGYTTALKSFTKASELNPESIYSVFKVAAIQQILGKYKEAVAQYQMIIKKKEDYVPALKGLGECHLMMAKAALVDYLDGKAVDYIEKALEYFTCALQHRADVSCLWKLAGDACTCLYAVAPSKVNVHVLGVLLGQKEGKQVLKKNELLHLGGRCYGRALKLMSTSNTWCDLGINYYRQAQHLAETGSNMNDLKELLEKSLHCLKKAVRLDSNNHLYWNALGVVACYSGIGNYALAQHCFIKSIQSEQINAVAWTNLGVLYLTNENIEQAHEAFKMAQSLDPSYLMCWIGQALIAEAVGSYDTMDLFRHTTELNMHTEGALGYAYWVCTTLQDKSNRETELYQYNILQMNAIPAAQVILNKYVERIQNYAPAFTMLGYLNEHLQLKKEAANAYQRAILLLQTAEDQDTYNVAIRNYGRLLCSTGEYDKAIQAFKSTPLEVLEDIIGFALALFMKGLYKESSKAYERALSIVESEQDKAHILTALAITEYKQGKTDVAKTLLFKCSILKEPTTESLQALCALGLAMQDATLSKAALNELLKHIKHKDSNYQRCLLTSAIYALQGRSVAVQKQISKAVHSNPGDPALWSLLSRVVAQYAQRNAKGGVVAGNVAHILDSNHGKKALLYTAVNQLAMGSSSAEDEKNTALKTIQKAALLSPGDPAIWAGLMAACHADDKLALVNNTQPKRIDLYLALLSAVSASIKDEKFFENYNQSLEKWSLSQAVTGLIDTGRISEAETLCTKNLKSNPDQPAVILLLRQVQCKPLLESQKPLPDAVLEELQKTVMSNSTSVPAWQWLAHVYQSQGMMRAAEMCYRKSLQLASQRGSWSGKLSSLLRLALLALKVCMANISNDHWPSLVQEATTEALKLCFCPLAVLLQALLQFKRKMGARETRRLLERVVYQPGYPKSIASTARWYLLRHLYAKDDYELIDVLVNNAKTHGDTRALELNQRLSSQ
Sequence of UniProt O94842 (O94842 whole entry, looked up): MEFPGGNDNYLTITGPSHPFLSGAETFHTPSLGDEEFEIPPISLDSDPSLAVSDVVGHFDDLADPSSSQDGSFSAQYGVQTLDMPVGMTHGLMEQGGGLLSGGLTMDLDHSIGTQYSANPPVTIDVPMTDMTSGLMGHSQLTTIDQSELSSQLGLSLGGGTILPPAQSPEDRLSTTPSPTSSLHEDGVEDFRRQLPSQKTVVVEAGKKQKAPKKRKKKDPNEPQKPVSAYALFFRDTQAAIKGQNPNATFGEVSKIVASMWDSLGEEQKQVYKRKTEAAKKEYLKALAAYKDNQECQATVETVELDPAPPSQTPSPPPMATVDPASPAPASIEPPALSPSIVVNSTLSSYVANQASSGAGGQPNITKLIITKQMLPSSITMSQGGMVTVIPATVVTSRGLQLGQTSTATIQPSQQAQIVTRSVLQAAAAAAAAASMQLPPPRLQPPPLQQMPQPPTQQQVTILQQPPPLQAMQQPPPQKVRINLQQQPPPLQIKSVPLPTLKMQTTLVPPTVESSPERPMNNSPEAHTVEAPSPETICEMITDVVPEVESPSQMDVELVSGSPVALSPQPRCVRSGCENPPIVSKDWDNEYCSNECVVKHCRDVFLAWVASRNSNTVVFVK
Sequence of UniProt Q8N511 (Q8N511 whole entry, looked up): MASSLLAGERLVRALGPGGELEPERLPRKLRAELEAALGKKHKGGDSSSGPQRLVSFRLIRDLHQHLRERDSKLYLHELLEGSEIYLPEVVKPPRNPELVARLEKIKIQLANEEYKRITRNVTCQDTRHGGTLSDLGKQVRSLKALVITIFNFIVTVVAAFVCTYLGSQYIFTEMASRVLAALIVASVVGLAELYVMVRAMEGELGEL
Sequence of UniProt Q04726 (Q04726 whole entry, looked up): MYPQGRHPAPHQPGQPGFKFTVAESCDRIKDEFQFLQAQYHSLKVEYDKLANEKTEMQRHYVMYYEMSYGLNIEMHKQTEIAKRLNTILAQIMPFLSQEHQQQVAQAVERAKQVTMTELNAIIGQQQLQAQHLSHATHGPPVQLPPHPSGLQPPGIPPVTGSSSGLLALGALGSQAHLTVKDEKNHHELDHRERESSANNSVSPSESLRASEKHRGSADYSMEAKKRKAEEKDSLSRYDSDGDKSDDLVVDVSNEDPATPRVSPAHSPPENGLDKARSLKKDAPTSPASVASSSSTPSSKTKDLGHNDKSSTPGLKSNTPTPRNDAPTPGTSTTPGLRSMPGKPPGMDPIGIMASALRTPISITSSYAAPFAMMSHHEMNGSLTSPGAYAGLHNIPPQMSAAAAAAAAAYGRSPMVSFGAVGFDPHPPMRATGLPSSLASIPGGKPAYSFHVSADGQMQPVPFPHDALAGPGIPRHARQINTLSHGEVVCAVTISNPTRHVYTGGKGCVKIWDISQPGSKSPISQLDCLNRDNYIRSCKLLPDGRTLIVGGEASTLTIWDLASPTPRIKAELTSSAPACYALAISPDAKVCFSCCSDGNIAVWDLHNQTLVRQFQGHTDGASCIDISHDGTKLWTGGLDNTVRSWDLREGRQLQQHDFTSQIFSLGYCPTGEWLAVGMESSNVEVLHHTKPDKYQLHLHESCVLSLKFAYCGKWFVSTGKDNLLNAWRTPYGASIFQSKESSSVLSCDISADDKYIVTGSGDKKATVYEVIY
Sequence of UniProt Q13769 (Q13769 whole entry, looked up): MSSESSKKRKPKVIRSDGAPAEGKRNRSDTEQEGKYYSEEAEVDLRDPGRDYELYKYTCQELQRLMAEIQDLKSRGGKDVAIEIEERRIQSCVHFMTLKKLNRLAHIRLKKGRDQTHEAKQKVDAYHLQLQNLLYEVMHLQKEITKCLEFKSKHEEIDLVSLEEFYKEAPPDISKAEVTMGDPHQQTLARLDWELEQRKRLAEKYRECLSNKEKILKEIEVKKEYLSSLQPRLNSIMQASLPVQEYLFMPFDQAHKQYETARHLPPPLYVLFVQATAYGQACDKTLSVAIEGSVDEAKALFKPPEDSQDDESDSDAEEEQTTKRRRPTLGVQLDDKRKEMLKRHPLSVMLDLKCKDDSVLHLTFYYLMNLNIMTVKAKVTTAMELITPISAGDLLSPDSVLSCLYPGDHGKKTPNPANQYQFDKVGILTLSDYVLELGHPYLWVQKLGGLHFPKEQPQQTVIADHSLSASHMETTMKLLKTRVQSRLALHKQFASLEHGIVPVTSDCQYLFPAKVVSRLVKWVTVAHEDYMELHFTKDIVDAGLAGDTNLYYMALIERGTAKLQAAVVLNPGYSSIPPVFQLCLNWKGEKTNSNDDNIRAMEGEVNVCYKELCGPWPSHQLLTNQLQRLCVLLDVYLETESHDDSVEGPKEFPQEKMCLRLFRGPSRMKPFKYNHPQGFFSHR
Sequence of UniProt Q8TDI8 (Q8TDI8 whole entry, looked up): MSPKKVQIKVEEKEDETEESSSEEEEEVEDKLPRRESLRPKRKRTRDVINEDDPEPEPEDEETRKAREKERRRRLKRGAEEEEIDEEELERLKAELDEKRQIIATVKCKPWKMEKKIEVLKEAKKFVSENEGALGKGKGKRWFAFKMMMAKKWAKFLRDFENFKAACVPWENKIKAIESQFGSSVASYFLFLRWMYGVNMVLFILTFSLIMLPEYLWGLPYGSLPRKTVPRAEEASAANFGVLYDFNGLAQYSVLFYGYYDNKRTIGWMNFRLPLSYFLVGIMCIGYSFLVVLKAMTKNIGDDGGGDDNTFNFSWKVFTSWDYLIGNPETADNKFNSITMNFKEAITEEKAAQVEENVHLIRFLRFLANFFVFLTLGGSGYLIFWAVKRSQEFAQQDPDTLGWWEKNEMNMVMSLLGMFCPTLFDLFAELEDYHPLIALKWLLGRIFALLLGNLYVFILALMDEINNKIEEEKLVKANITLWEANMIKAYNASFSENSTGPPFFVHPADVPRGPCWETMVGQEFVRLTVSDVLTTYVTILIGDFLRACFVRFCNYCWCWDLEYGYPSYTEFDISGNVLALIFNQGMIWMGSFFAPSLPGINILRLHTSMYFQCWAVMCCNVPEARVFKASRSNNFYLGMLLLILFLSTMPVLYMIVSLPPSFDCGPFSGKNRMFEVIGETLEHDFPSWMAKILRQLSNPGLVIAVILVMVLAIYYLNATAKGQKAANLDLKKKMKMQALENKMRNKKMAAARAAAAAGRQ

On to TOX4 (UniProt O94842), for which the log2 fold change in test [1] was -0.021; in the test with vorinostat it was -0.018; with silmitasertib it was -0.037; in test [2], -0.025; in the test with entospletinib, -0.006.

On to TLE3 isoform 4 (UniProt Q04726), for which the log2 fold change in test [1] is 0.011; with vorinostat, 0.047; with silmitasertib it was -0.052; in test [2], -0.018; in the test with entospletinib, -0.009.

Consider TMEM263 (UniProt Q8WUH6), for which the log2 fold change was 0.053 in test [1]; 0.289 in the test with vorinostat; -0.15 in the test with silmitasertib; -0.113 in test [2]; -0.034 with entospletinib.

With TMC1 (UniProt Q8TDI8), the log2 fold change is 0.015 in test [1]; -0.121 in the test with vorinostat; 0.02 with silmitasertib; -0.337 in test [2]; 0.012 with entospletinib.

For the target THOC5 (UniProt Q13769), the log2 fold change in test [1] is 0.012; with vorinostat, -0.077; in the test with silmitasertib it was 0.011; in test [2], 0.008; with entospletinib, -0.009.

Consider TJP1 (UniProt G3V1L9), for which the log2 fold change in test [1] is -0.044; with vorinostat it was -0.484 (active); with silmitasertib it was -0.061; in test [2] it was 0.127.

With TTC37 (UniProt Q6PGP7), the log2 fold change in test [1] was 0.136; with vorinostat it was 0.153; with silmitasertib it was 0.03; in test [2] it was 0.046.

As to TMEM199 (UniProt Q8N511), the log2 fold change in test [1] was 0.021; in the test with vorinostat it was 0.13; with silmitasertib, -0.017; in test [2], -0.005; in the test with entospletinib, 0.008.

Regarding TPP2 (UniProt Q5VZU9), the log2 fold change in test [1] is -0.125; with vorinostat, -0.173; in the test with silmitasertib, 0.044; in test [2] it was 0.002; with entospletinib, 0.109.
